Bioassay records as filed in PubChem BioAssay.
Only a selection was taken, and hits are over-represented in it overall.
Cruzain Triton: cruzain (T. cruzi) inhibition with detergent; purified cruzain, Z-FR-AMC fluorescence, 0.01% Triton; Potency, µM, without a hit: max response, negative = inhibition, usual class: inhibitors; hit rate 0.43% among 200,000;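 further: plate controls were neutral wells for no effect and buffer without enzyme for full effect; nearly all actives have a fitted effect of over 40% in size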
Target sequence (P25779 123-467 limits assumed): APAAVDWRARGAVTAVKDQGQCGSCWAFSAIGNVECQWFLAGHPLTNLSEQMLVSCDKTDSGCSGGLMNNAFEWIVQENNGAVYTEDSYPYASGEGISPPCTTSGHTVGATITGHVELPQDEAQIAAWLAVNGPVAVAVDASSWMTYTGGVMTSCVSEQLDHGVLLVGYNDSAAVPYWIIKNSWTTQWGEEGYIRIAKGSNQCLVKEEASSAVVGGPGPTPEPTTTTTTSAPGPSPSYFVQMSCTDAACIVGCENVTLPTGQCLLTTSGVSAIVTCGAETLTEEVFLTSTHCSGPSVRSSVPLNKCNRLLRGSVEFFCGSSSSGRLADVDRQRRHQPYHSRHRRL
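Detergent-containing run (0.01% Triton X-100) in acetate buffer pH 5.5 with 5 mM DTT: enzyme at 1.5 nM final, 15 min compound preincubation at room temperature, then 2 uM Z-FR-AMC substrate. Activity taken as 60 s fluorescence increase at 360/450 nm.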
Cruzain inh noDet: inhibitors of Trypanosoma cruzi cruzain without detergent; P25779; purified cruzain, Z-FR-AMC fluorescence, no detergent; Potency, µM, without a hit: max response, negative = inhibition, most hits filed as inhibitors; hit rate 2.3% among 200,000;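 further: plate controls were enzyme without inhibitor for no effect and buffer without enzyme for full effect; nearly all actives have a fitted effect of over 40% in size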
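Purified cruzain at 1.5 nM, pre-incubated 15 min with compound at room temperature in 100 mM sodium acetate pH 5.5, 5 mM DTT, 0.00005% Triton X-100. Reaction started with 2 uM Z-FR-AMC; AMC fluorescence increase over 60 s gives rate.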
NS1 inh: blocks influenza NS1 protein function; Potency, µM (doses to about 46.1 µM), for the others: at the highest dose activity, positive = more growth; hit rate 0.4% among 270,000; AID 2326; calls by dose curve; further: actives are rising curves; nearly all actives have a fitted effect of over 50% in size
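Read-out: OD600 growth recovery of NS1-expressing budding yeast. Cells grown overnight at 30C in -URA glucose medium, washed, resuspended and diluted 1:100 in 2% galactose assay medium, pH 6.0. Same strain lacking NS1 served as positive control.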
Papain inh: counter-screen for cruzain inhibitors: papain inhibition. shares compounds with Cruzain Triton. purified papain, Z-FR-AMC fluorescence cleavage. Potency, µM, for the others: max response, negative = inhibition, most hits filed as inhibitors. hit rate 41% among 410. AID 2161;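 further: 0% = no-compound wells and -100% = no-enzyme wells; nearly all actives have a fitted effect of over 35% in size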
Target sequence (P00784 whole entry, looked up): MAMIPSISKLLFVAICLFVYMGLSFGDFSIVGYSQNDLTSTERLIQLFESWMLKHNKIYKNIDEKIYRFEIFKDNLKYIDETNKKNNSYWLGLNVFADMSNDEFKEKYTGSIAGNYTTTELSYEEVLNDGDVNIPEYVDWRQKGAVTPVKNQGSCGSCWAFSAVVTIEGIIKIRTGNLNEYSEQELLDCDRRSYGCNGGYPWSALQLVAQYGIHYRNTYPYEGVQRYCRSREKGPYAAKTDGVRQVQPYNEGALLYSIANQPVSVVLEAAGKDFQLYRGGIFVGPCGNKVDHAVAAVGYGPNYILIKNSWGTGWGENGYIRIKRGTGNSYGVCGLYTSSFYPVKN
Numbers without * were called inactive; ? = inconclusive; · = no result shown. Unless noted, the call rests on the fitted dose curve; in most records, active means well fitted curve in the direction sought with a large enough effect; inconclusive means small, poorly fitted or top-dose-only effect, or another doubt; inactive means no such curve, though single readings can be large; an effect the other way counts as inactive or inconclusive. Potency means the concentration at half of the fitted maximal effect.

SMILES	Cruzain Triton	Cruzain inh noDet	NS1 inh	Papain inh
CC1CCN(c2oc(-c3cccc4ccccc34)nc2C#N)CC1	32µM*	?	-3%	40µM*
NC(=S)N/N=C\c1ccc(-c2cccc(Cl)c2Cl)o1	0.63µM*	0.63µM*	1%	2.8µM*
COCCNC(=O)C(c1cccs1)N(C(=O)Cn1nnc2ccccc21)c1cccc(C(C)=O)c1 (stereo unspecified)	11%	10%	-1%	·
Cc1cc(C)cc(OCCCn2c(CCNC(=O)C3CCCCC3)nc3ccccc32)c1	2µM*	3%	·	25µM*
Cc1cccc(C)c1OCCn1c(CCNC(=O)C2CCCCC2)nc2ccccc21	3.5µM*	5%	·	-26%
CN1C[C@H](CO)C=C2c3cccc4[nH]cc(c34)C[C@H]21	·	·	12%	·
COc1ccc(-c2cc(C(=O)N/N=C/c3sccc3C)c3ccccc3n2)c(OC)c1	-11%	?	-45%	·
Cc1cccc(OCCCn2c(CCNC(=O)C3CCCCC3)nc3ccccc32)c1	2µM*	-4%	·	16µM*
NC(=S)N/N=C/c1ccc(-c2ccc(Cl)c(Cl)c2)o1	0.63µM*	0.63µM*	-52%	6.3µM*
Cn1c(N)c(C(=O)COC(=O)c2cc(-c3ccccc3)nc3ccccc23)c(=O)n(C)c1=O	0%	?	·	·
CC(NC(=O)c1ccccc1NS(C)(=O)=O)c1ccccc1 (stereo unspecified)	-3%	-8%	5%	·
O=C(NCc1ccco1)c1cc(-c2cccs2)nc2ccccc12	-15%	-13%	5%	·
O=C(COC(=O)CNC(=O)C1CCCCC1)NC1CC1	·	·	·	25µM*
CCN(CC)S(=O)(=O)c1ccc(C(=O)NCc2ccc3c(c2)cc(C)n3C)cc1	5%	-29%	?	·
O=c1c2ccccc2nc(-c2ccccc2)n1/N=C/c1ccc([N+](=O)[O-])cc1	-2%	-28%	-1%	·
Nc1ccc2c(c1)C(=O)C(=O)c1ccccc1-2	22µM*	?	-211%	16µM*
Cc1nc2ncnn2c(N2CCN(C(=O)c3cccc(F)c3)CC2)c1C	-3%	-4%	-2%	·
CCOC(=O)c1cnc2ccc(C)cc2c1Nc1ccc(N(CC)CC)cc1	-14%	6%	·	·
COc1cc(OC)cc(C(=O)Nc2ccc(-c3nc4ccccc4s3)c(C)c2)c1	1%	-5%	·	·
Cc1cc(OCCSc2nnc(-c3cccs3)n2C)ccc1Cl	-7%	16%	-169%	·
C[C@H](CCC(=O)O)C[C@H](C)C[C@H](C)C(=O)/C=C(\O)[C@H](C)C[C@H](C)C/C=C/[C@@H](C)[C@@H](O)[C@@H](C)[C@@H](O)C[C@@H]1CC[C@@](C)(C2CC[C@@](C)([C@@H](C)O)O2)O1 (stereo partly specified)	-2%	?	·	·
Cc1cc(C)cc(OCCn2c(CCNC(=O)C3CCCCC3)nc3ccccc32)c1	1.8µM*	1%	·	2%
COc1ccc(CNC(=O)COC(=O)c2cc(-c3ccc(Cl)s3)nc3ccccc23)cc1	4%	-18%	7%	·
Clc1ccc(N2CCN(Cc3c[nH]c4ncccc34)CC2)cc1	-5%	-4%	6%	·
O=C(CSc1ncnc2c1cnn2-c1ccccc1)Nc1ccc2c(c1)OCO2	2%	-7%	-43%	·
SMILES	Cruzain Triton	Cruzain inh noDet	NS1 inh	Papain inh
O=C(CSc1nnc(-c2ccco2)c(-c2ccco2)n1)Nc1ccccc1	22µM*	20µM*	?	25µM*
Cn1c(=O)c2c(-c3ccccc3)n(-n3cnnc3)cc2n(C)c1=O	8.9µM*	6.3µM*	2%	13µM*
COc1ccccc1OCCn1cc(/C=N/NC(=O)c2ccncc2)c2ccccc21	·	·	-26%	·
COc1ccccc1NC(=O)C(=O)NCc1ccccc1Cl	-1%	?	2%	·
N#C/C(=C\c1ccc(-c2ccc(Br)cc2)o1)C(=O)Nc1ccccc1O	0%	15%	·	·
Cc1ccc(-n2ncc(C(=O)Nc3ccc4c(c3)OCO4)c2C2CCN(C(=O)OC(C)(C)C)CC2)cc1	-10%	-9%	·	·
CSCCc1nc(SCC(=O)Nc2nnc(C)s2)[nH]c1C	4%	-5%	-8%	·
Cc1ccc(NC(=O)c2cncc(Br)c2)c([N+](=O)[O-])c1	-2%	-7%	2%	·
COc1ccc(NC(=O)COc2nsnc2N2CCCCC2)cc1	-7%	-6%	-8%	·
C=CCN(CC=C)S(=O)(=O)c1ccc(NC(=S)NC(=O)/C=C/c2cccc3ccccc23)cc1	3%	4µM*	0%	·
O=[N+]([O-])c1cc(S(=O)(=O)Nc2ccccc2)ccc1-n1nnc2ccccc21	11µM*	?	13%	-5%
O=C(Nc1nc(-c2cccs2)cs1)c1ccc(S(=O)(=O)N2CCCC2)cc1	2%	-17%	-2%	·
CN1CCN(C(=O)CCc2nnc3ccc(N4CCC5(CC4)OCCO5)nn23)CC1	·	·	2%	·
O=C1/C(=C/c2ccco2)CCc2ccccc21	2.2µM*	2µM*	-2%	28µM*
CC(C)CC(=O)Nc1nnc(SCc2cc(=O)n3ccccc3n2)s1	2%	-10%	·	·
CCn1c2ccccc2c2cc(NC(=O)COc3cccc(C)c3)ccc21	-5%	-23%	·	·
Cc1ccc(S(=O)(=O)NCC(=O)OCC(=O)Nc2ncc(Cl)cc2Cl)cc1	20µM*	25µM*	?	-30%
C=Cn1ccnc1P(=S)(c1ccc2c(c1)c1ccccc1n2CC)c1nccn1C=C	-4%	?	-27%	6%
O=C(Nc1cccc(C(F)(F)F)c1)c1cc2ccc3cccnc3c2[nH]1	0%	-14%	·	·
CSc1nsc(SCC(=O)Nc2ccc(F)cc2F)n1	·	·	-4%	·
NC(=S)N/N=C/c1ccc(-c2ccc(SC(F)F)cc2)o1	·	·	-3%	·
COCc1cc(=O)[nH]c(Cc2c(Cl)cccc2Cl)n1	·	·	5%	·
Cn1c(=O)n(CC(=O)Nc2cccnc2)c2ccccc21	·	·	8%	·
CCc1ccc(OCCSc2nc(-c3cccc(C)c3)nc3cc(=O)[nH]n23)cc1	2%	-8%	·	·
COC(=O)c1sccc1NC(=S)N1CCCCC1	-1%	-2%	5%	·
SMILES	Cruzain Triton	Cruzain inh noDet	NS1 inh	Papain inh
Cc1cccc(N2CCN(C(=O)COc3ccc4c(C)cc(=O)oc4c3C)CC2)c1C	·	·	6%	·
Cc1oc(-c2ccccc2F)nc1CS(=O)(=O)CC(=O)N1CCN(c2cccc(C(F)(F)F)c2)CC1	-9%	?	·	·
COc1ccc(-c2[nH]n(-c3ccc([N+](=O)[O-])cc3)c(=O)c2C=NCc2ccncc2)cc1	-4%	?	19%	·
Cc1ccc(Cn2c(CCNC(=O)c3cccc(C)c3)nc3ccccc32)cc1	5µM*	25%	·	-12%
Cc1ccnc(NC(=O)CCC(=O)N(CC(=O)NCc2ccccc2)Cc2ccc(F)cc2)c1	·	·	-8%	·
Cc1cccc(C(=O)O/N=C(\N)c2ccc(Br)cc2)c1	0%	3%	-41%	·
CCCCNC(=O)c1ccc2nc(-c3cccs3)c(-c3cccs3)nc2c1	·	·	·	-5%
C=CC(C)(C)c1[nH]c2ccccc2c1C1=C(O)C(=O)C(c2c[nH]c3c(CC=C(C)C)cccc23)=C(O)C1=O	32µM*	?	·	4.5µM*
Cc1ccc(/C=C(\C#N)c2nn(-c3ccccc3)c(N)c2C#N)cc1	-8%	1%	17%	·
CC(C)C(NS(=O)(=O)c1cccc2nsnc12)C(=O)NCc1ccc2c(c1)OCO2 (stereo unspecified)	-2%	-22%	-3%	·
O=C(CNC(=O)C1CCCCC1)OCC(=O)c1ccccc1	·	·	·	16µM*
O=C(Cn1c(=O)oc2cc(S(=O)(=O)N3CCCCCC3)ccc21)NC1CCCCCCC1	-9%	20µM*	-59%	12%
